1 sequence from publication PMC7862700, “An all-to-all approach to the identification of sequence-specific readers for epigenetic DNA modifications on cytosine” can be followed below.

What all share (assay): DAPPL (digital affinity profiling via proximity ligation, sequencing); 10 mM Tris-HCl pH 7.5, 50 mM NaCl, 1 mM DTT, 4% glycerol, room temperature, 30 min; GST-TFs on glutathione beads, 16-mer random dsDNA library, 0.1% formaldehyde crosslink after washing; high values mean tight binding
In one assay the target is T1, FLI1 (Homo sapiens, UniProt Q01543 1-452).
T1 sequence: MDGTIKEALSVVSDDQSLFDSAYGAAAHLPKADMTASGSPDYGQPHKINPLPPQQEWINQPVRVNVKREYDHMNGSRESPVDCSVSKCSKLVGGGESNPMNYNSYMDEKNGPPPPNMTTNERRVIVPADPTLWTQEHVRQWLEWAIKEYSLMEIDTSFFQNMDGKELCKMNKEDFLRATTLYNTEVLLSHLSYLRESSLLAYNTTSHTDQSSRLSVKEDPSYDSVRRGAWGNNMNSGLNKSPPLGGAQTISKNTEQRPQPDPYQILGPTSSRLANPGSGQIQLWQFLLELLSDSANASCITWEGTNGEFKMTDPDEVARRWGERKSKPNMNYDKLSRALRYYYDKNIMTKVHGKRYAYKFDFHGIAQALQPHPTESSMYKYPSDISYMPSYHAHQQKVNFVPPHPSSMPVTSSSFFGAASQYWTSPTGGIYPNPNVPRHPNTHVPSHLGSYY
The note with it: protein: recombinant; tags: N-terminal GST; dsDNA, one strand shown. In outline: (§1)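 In yeast, human transcription factors were expressed with a GST fusion, then pulled down on glutathione beads and given DNA barcodes. Pooled with a tag-only sample, they were exposed to 200 nmole of a 16-mer random double-stranded DNA library (Tris/NaCl/DTT/glycerol buffer, room temperature, 30 min), washed, crosslinked with 0.1% formaldehyde, proximity-ligated using BsaI/T4 ligase for 1 h at 37 °C, PCR-amplified and read on an Illumina NextSeq500. Each hexamer's frequency of reads for a factor, divided by the matching frequency for the tag-only sample, gives the binding signal.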

For another assay, the target named is T2, ELK1 (Homo sapiens, UniProt P19419 1-428).
T2 sequence: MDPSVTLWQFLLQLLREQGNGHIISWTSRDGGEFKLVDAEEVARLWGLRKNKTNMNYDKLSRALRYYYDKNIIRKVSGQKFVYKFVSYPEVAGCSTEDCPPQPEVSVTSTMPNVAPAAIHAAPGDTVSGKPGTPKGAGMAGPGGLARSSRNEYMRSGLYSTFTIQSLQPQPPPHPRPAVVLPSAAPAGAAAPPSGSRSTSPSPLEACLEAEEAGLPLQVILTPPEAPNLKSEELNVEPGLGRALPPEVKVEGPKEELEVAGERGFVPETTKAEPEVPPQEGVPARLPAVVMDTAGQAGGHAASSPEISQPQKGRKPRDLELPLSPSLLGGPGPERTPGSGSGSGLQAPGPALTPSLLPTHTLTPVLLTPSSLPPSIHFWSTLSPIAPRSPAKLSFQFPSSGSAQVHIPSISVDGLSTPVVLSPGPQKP
Conditions: protein: recombinant; tags: N-terminal GST; dsDNA, one strand shown. The gist of the method: as §1

For a further assay, the target named is T3, GABPA (Homo sapiens, UniProt Q06546 1-454).
T3 sequence: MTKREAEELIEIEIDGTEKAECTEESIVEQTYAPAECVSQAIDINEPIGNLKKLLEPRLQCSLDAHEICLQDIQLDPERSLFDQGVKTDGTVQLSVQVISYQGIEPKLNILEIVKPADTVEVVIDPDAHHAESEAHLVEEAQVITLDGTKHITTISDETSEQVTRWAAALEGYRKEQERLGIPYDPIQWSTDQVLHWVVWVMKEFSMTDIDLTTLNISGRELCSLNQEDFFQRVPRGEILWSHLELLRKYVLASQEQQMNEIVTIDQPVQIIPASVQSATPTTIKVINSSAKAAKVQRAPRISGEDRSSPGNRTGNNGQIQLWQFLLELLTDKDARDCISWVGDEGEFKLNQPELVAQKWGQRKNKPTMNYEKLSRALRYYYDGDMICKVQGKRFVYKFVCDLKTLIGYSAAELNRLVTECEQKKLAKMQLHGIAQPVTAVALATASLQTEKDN
Conditions: protein: recombinant; tags: N-terminal GST; dsDNA, one strand shown. In outline: as §1

Another assay addresses T4, ERG (Homo sapiens, UniProt P11308 1-479).
T4 sequence: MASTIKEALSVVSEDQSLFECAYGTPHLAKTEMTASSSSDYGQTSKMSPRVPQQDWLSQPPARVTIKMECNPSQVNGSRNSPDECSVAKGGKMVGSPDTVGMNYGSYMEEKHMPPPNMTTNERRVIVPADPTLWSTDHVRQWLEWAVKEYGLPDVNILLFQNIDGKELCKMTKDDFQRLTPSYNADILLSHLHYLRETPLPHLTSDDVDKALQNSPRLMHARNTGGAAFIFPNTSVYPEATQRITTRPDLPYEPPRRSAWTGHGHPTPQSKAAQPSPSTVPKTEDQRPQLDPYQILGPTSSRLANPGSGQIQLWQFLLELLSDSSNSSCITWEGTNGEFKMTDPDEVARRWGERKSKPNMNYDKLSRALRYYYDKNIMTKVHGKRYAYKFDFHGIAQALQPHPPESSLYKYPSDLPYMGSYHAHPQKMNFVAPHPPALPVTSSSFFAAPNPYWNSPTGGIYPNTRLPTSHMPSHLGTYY
The note with it: protein: recombinant; tags: N-terminal GST; dsDNA, one strand shown. In outline:
as §1

Another assay concerns the target ELF1 (Homo sapiens, UniProt P32519 1-619). The note with it: protein: recombinant; tags: N-terminal GST; dsDNA, one strand shown. In outline:
as §1

The target in a further assay is T5, EHF (Homo sapiens, UniProt Q9NZC4 1-300).
T5 sequence: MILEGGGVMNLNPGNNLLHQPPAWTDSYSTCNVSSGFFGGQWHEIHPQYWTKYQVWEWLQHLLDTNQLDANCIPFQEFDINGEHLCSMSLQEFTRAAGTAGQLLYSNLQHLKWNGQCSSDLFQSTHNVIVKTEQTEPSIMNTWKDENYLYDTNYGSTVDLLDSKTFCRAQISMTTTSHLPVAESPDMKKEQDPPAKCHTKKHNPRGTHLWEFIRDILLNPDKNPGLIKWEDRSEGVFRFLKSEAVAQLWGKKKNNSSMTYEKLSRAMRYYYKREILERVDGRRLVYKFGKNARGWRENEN
The note with it: protein: recombinant; tags: N-terminal GST; dsDNA, one strand shown. The gist of the method:
as §1

A further assay concerns the target SPI1 (Homo sapiens, UniProt P17947 1-270). The note with it: protein: recombinant; tags: N-terminal GST; dsDNA, one strand shown. In outline:
as §1

The next assay has as its target SPIB (Homo sapiens, UniProt Q01892 1-262). Conditions: protein: recombinant; tags: N-terminal GST; dsDNA, one strand shown. In outline:
as §1

A further assay addresses T6, ELK3 (Homo sapiens, UniProt P41970 1-407).
T6 sequence: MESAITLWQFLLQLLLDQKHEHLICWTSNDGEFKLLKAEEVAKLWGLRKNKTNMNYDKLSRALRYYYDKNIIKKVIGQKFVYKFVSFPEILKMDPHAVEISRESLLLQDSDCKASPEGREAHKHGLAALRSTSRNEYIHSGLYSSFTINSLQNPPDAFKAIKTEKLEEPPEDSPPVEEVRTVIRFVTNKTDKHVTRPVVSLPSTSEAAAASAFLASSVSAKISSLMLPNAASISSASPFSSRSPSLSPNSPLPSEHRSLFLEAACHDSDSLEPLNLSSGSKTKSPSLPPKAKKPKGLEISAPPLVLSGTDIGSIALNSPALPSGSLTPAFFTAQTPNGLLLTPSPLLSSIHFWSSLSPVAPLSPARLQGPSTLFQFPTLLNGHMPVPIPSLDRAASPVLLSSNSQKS
The note with it: protein: recombinant; tags: N-terminal GST; dsDNA, one strand shown. The gist of the method: as §1

In another assay the target is T7, FEV (Homo sapiens, UniProt Q99581 1-238).
T7 sequence: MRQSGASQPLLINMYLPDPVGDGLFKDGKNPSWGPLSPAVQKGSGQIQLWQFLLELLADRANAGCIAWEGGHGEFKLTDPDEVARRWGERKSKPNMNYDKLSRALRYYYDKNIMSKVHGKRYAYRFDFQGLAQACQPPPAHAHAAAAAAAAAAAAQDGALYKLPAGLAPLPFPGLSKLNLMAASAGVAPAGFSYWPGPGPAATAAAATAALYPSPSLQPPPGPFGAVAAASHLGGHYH
Conditions: protein: recombinant; tags: N-terminal GST; dsDNA, one strand shown. In outline: as §1

For a further assay, the target named is ETV5 (Homo sapiens, UniProt P41161 1-510). Conditions: protein: recombinant; tags: N-terminal GST; dsDNA, one strand shown. In outline: as §1
Sequence of ETV5 (P41161 whole entry): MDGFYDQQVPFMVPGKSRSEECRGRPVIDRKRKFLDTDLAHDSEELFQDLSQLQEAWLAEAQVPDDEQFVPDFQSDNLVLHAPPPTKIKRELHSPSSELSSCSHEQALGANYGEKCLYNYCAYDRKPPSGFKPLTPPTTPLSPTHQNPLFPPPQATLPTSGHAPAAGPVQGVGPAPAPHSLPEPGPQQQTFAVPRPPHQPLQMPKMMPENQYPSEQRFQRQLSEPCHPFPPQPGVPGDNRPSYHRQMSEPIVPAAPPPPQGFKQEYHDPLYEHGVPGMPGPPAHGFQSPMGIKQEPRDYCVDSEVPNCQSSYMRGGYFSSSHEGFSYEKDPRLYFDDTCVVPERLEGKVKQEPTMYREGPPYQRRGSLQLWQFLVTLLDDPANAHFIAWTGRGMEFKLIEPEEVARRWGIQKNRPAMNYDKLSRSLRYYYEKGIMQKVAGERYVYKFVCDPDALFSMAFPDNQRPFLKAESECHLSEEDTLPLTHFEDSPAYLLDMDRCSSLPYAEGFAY
The next assay concerns the target HSF1 (Homo sapiens, UniProt Q00613 1-529). The note with it: protein: recombinant; tags: N-terminal GST; chain copies: 3; dsDNA, one strand shown. In outline: as §1
Another assay addresses T8, SPIC (Homo sapiens, UniProt Q8N5J4 1-248).
T8 sequence: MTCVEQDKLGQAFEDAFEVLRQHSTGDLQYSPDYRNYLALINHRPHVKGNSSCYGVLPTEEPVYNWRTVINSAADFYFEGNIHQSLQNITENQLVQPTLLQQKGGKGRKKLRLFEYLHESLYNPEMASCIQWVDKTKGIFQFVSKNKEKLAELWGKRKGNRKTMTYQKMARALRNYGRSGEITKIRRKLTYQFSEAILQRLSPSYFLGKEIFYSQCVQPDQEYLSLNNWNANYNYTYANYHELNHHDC
Conditions: protein: recombinant; tags: N-terminal GST; dsDNA, one strand shown. The gist of the method:
as §1

The target of the next assay is ELF4 (Homo sapiens, UniProt Q99607 1-663). The note with it: protein: recombinant; tags: N-terminal GST; dsDNA, one strand shown. The gist of the method:
as §1

The next assay concerns the target T9, ELK4 (Homo sapiens, UniProt P28324-2 1-405).
T9 sequence: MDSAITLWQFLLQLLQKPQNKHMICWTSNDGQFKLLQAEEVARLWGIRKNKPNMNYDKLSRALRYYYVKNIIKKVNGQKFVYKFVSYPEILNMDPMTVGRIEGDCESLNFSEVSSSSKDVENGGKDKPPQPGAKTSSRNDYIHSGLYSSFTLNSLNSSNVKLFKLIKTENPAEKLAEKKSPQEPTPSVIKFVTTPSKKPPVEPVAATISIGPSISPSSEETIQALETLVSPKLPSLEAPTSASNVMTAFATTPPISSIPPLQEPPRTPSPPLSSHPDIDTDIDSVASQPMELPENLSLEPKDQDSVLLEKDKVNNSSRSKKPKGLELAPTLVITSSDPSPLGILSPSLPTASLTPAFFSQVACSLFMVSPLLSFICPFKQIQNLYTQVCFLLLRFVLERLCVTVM
Conditions: protein: recombinant; tags: N-terminal GST; dsDNA, one strand shown. The gist of the method:
as §1

Another assay has as its target T10, ETV2 (Homo sapiens, UniProt O00321 1-342).
T10 sequence: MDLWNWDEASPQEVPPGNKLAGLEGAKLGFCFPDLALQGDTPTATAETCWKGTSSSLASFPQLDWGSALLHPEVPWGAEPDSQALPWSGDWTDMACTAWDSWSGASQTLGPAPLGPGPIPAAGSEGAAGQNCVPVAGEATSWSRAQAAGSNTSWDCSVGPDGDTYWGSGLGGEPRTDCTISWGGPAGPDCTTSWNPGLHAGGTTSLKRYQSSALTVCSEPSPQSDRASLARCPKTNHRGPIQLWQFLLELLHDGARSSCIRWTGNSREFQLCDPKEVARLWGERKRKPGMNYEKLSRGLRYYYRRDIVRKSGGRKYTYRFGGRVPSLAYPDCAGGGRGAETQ
Conditions: protein: recombinant; tags: N-terminal GST; dsDNA, one strand shown. In outline: as §1

The next assay has as its target T11, ELF3 (Homo sapiens, UniProt P78545 1-371).
T11 sequence: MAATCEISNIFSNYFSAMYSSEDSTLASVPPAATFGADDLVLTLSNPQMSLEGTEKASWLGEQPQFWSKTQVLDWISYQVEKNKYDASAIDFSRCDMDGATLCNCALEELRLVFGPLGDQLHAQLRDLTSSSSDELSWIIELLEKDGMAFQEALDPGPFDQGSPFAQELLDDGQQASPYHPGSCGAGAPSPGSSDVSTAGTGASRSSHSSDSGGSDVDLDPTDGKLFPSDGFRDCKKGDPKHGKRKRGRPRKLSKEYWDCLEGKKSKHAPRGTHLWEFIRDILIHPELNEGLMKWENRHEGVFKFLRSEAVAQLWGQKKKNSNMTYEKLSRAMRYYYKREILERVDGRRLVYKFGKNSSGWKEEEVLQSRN
Conditions: protein: recombinant; tags: N-terminal GST; dsDNA, one strand shown. The gist of the method:
as §1

A further assay deals with CRX (Homo sapiens, UniProt O43186 1-299). The note with it: protein: recombinant; tags: N-terminal GST; dsDNA, one strand shown. In outline:
as §1

The target of the next assay is ETV1 (Homo sapiens, UniProt P50549 1-477). Conditions: protein: recombinant; tags: N-terminal GST; dsDNA, one strand shown. The gist of the method:
as §1

Sequence of CRX (O43186 whole entry): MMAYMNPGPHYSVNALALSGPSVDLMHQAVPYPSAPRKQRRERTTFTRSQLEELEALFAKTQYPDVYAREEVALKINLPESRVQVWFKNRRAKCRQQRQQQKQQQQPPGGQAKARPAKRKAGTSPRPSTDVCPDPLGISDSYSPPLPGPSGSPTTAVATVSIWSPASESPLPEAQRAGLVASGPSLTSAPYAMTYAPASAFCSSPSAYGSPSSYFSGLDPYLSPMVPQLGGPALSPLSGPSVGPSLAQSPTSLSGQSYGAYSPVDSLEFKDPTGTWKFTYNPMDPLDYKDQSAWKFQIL
Sequence of HSF1 (Q00613 whole entry): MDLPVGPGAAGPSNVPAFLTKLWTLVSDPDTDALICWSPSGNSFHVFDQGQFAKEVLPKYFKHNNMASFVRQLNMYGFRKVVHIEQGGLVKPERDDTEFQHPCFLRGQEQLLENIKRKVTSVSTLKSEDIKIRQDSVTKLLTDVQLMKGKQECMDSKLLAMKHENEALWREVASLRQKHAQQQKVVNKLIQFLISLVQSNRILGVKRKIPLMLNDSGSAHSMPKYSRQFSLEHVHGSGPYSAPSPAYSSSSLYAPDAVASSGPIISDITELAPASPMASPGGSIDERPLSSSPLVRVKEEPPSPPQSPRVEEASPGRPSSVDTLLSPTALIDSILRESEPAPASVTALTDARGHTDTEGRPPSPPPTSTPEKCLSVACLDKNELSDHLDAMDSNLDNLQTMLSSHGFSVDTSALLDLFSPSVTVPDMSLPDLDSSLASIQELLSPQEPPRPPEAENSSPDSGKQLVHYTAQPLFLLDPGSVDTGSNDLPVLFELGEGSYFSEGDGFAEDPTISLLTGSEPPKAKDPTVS
Sequence of ETV1 (P50549 whole entry): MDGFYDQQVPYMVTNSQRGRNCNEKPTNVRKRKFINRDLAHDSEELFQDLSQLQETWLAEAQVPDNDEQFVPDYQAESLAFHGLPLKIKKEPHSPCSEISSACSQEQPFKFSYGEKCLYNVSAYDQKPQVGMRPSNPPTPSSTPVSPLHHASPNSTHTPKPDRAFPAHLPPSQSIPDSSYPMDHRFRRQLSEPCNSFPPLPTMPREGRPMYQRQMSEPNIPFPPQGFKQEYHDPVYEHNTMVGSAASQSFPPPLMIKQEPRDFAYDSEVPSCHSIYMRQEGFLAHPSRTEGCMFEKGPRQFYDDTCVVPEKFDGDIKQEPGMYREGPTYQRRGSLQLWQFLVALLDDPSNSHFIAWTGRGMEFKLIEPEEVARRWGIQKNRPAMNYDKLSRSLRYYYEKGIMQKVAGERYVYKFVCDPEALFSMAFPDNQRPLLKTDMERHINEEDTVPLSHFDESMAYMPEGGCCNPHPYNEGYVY
Sequence of ELF1 (P32519 whole entry): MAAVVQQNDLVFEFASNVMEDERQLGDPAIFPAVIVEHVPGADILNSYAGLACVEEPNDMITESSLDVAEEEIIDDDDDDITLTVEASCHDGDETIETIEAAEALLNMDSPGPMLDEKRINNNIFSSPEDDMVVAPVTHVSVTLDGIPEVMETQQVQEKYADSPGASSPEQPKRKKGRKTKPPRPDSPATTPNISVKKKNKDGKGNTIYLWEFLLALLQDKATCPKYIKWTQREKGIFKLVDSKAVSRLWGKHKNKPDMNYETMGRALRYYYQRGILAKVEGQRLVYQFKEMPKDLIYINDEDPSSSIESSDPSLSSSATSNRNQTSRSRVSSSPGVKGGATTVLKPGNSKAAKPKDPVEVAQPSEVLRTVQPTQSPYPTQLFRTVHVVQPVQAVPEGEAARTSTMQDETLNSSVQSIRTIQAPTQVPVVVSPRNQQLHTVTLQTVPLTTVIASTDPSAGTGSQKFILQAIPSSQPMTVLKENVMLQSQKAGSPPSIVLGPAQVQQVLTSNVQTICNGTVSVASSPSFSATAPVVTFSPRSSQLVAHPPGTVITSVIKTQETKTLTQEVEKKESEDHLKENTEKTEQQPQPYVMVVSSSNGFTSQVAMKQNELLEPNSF
Sequence of ELF4 (Q99607 whole entry): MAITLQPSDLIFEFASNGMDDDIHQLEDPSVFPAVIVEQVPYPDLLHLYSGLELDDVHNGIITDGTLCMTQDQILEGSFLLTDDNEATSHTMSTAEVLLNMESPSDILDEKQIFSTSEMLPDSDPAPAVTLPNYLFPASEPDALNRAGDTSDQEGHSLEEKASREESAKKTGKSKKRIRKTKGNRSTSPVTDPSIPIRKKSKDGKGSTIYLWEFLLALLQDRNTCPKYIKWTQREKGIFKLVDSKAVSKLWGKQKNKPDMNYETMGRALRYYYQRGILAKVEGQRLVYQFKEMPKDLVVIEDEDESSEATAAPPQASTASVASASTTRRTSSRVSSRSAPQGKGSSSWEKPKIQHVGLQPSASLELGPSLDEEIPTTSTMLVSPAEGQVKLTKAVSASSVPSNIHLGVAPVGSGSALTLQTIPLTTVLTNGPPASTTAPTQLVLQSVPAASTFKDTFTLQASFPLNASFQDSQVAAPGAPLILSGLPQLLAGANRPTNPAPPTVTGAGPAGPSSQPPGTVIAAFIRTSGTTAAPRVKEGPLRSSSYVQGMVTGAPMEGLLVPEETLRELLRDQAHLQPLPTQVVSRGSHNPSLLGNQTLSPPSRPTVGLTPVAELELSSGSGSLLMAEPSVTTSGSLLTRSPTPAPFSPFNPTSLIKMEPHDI
Sequence of SPIB (Q01892 whole entry): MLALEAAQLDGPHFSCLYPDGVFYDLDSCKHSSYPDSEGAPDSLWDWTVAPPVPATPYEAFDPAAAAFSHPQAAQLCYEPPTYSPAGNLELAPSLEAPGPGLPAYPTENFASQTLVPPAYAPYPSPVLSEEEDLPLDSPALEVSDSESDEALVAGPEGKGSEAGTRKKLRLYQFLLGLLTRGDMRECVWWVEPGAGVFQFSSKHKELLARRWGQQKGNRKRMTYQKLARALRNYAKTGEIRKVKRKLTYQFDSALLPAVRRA

Take TGATCC: the binding signal with FLI1 is 1.28 fold enrichment (6-mer frequency, TF over GST control); with ELK1 it was 1.32 fold enrichment (6-mer frequency, TF over GST control); in the assay with GABPA, 1.44 fold enrichment (6-mer frequency, TF over GST control); with ERG, 1.29 fold enrichment (6-mer frequency, TF over GST control); in the assay with ELF1 it was 1.26 fold enrichment (6-mer frequency, TF over GST control); with EHF it was 1.2 fold enrichment (6-mer frequency, TF over GST control). Moreover, the binding signal was 1.21 fold enrichment (6-mer frequency, TF over GST control) in the assay with SPI1; 1.37 fold enrichment (6-mer frequency, TF over GST control) with SPIB; 1.18 fold enrichment (6-mer frequency, TF over GST control) with ELK3; 1.29 fold enrichment (6-mer frequency, TF over GST control) with FEV; 1.3 fold enrichment (6-mer frequency, TF over GST control) with ETV5; 1.65 fold enrichment (6-mer frequency, TF over GST control) in the assay with HSF1. Besides, the binding signal in the assay with SPIC was 1.32 fold enrichment (6-mer frequency, TF over GST control); with ELF4, 1.28 fold enrichment (6-mer frequency, TF over GST control); with ELK4, 1.26 fold enrichment (6-mer frequency, TF over GST control); with ETV2 it was 1.09 fold enrichment (6-mer frequency, TF over GST control); in the assay with ELF3, 1.1 fold enrichment (6-mer frequency, TF over GST control); with CRX, 2.2 fold enrichment (6-mer frequency, TF over GST control). Moreover, the binding signal with ETV1 was 1.27 fold enrichment (6-mer frequency, TF over GST control).
